The source of these data is the supplement of paper PMC3414501.

Structures can show the parent of a compound that is named as a salt.

For assay [1], the system named is S. cerevisiae SK1 pCDA2-eGFP (USY613), sporulating. As to the kind of experiment: CDA2-GFP sporulation assay sensitivity score (z-score vs DMSO controls); higher = stronger inhibition of sporulation, active = hit call of the paper.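 Further: active if sensitivity score above 5.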
Assay [2] concerns S. cerevisiae AD1-9 (efflux-pump deficient), vegetative growth in YPD. As to the kind of experiment: growth sensitivity score (doubling time z-score vs DMSO controls); higher = slower growth, strongly negative scores also mark growth inhibition (complete suppression), active = hit call of the paper. In a few lines:
(§1)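 Yeast (Saccharomyces cerevisiae BY4741 and AD1-9) was grown in rich medium in microtiter plates from a starting OD600 of 0.065, with optical density read every 15 min over 24 hours. The growth sensitivity score was the difference between compound and solvent-only means, divided by the solvent-only standard deviation. Every experiment had eight solvent-only wells.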

For assay [3], the system named is S. cerevisiae BY4741 (wild-type), vegetative growth in YPD. The description is as above. In a few lines:
as §1

Assay [4] relates to S. cerevisiae NKY1551 his4x/his4B, sporulating. As to the kind of experiment: HIS4 meiotic recombination assay sensitivity score (z-score vs DMSO controls); higher = stronger inhibition of sporulation/recombination, active = hit call of the paper.
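Wherever HIS4 meiotic recombination assay sensitivity score (z-score vs DMSO controls) is given: active if sensitivity score above 5.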

Regarding `CCCN[C@H]1CCc2nc(N)sc2C1` [Pramipexole] (stock concentration (mM, diluted 1:100): 10), in assay [1], the “CDA2-GFP sporulation assay sensitivity score” value was -1.03 (inactive). Moreover, the growth sensitivity score is 51 (active) in assay [2] and -0.06 (inactive) in assay [3].

Turning to `CN(C)CC/C=C1/c2ccccc2COc2ccc(CC(=O)O)cc21` [Olopatadine hydrochloride] (stock concentration (mM, diluted 1:100): 12.7), the “CDA2-GFP sporulation assay sensitivity score” value in assay [1] was 1.08 (inactive). The “HIS4 meiotic recombination assay sensitivity score” value in assay [4] was -0.7 (inactive). In addition, the growth sensitivity score in assay [3] was -0.74 (inactive).

Turning to `OCCN1CCN(CCCN2c3ccccc3Sc3ccc(C(F)(F)F)cc32)CC1` [Fluphenazine hydrochloride] (stock concentration (mM, diluted 1:100): 10), in assay [1], the “CDA2-GFP sporulation assay sensitivity score” value is -0.3 (inactive).

For `O=C1[C@H](CC[C@H](O)c2ccc(F)cc2)[C@@H](c2ccc(O)cc2)N1c1ccc(F)cc1` [Ezetimibe] (stock concentration (mM, diluted 1:100): 10), in assay [1], the “CDA2-GFP sporulation assay sensitivity score” value is -0.54 (inactive). The “HIS4 meiotic recombination assay sensitivity score” value in assay [4] was -0.94 (inactive). In addition, the growth sensitivity score in assay [3] is -0.7 (inactive).

For the molecule `O=C(O)/C=C/c1ccc(Cn2ccnc2)cc1` [Ozagrel hydrochloride] (stock concentration (mM, diluted 1:100): 8.6), the “CDA2-GFP sporulation assay sensitivity score” value in assay [1] is 0.27 (inactive). Besides, the growth sensitivity score was 0.64 (inactive) in assay [2] and 2.72 (active) in assay [3].

As to `Cc1[nH]c(=O)c(C#N)cc1-c1ccncc1` [Milrinone] (stock concentration (mM, diluted 1:100): 10.1), in assay [1], the “CDA2-GFP sporulation assay sensitivity score” value is -1.34 (inactive). For the same molecule, the figures for the growth sensitivity score in assay [2] and in assay [3] were -2.83 and -0.97 (inactive), respectively.

For the molecule `COCc1c(C(C)C)nc(C(C)C)c(/C=C/[C@@H](O)C[C@@H](O)CC(=O)O)c1-c1ccc(F)cc1` [Cerivastatin] (stock concentration (mM, diluted 1:100): 10), the “CDA2-GFP sporulation assay sensitivity score” value in assay [1] was 0.79 (inactive). Also, in assay [4], the “HIS4 meiotic recombination assay sensitivity score” value was 0.17 (inactive). Besides, in assay [3], the growth sensitivity score is 28.6 (active).

Turning to `CN(CCCN1c2ccccc2CCc2ccccc21)CC(=O)c1ccc(Cl)cc1` [Lofepramine] (stock concentration (mM, diluted 1:100): 10), the “HIS4 meiotic recombination assay sensitivity score” value in assay [4] is 3.17 (inactive). For the same molecule, the growth sensitivity score in assay [2] was 51.9 (active); in assay [3] it was 3.15 (active).

With `COC(=O)CCc1ccc(OCC(O)CNC(C)C)cc1` (stereo not drawn) [Esmolol hydrochloride] (stock concentration (mM, diluted 1:100): 9), the “CDA2-GFP sporulation assay sensitivity score” value in assay [1] was 0.86 (inactive). Moreover, the growth sensitivity score in assay [2] is -2.29; in assay [3] it was -0.5 (inactive).

In the case of `CNS(=O)(=O)Cc1ccc2[nH]cc(CCN(C)C)c2c1` [Sumatriptan succinate] (stock concentration (mM, diluted 1:100): 7.2), the “CDA2-GFP sporulation assay sensitivity score” value in assay [1] was -0.43 (inactive). The growth sensitivity score was 0.45 (inactive) in assay [2] and -1.56 (inactive) in assay [3].

`Cc1c2oc3c(C)ccc(C(=O)N[C@@H]4C(=O)N[C@H](C(C)C)C(=O)N5CCC[C@H]5C(=O)N(C)CC(=O)N(C)[C@@H](C(C)C)C(=O)O[C@@H]4C)c3nc-2c(C(=O)N[C@@H]2C(=O)N[C@H](C(C)C)C(=O)N3CCC[C@H]3C(=O)N(C)CC(=O)N(C)[C@@H](C(C)C)C(=O)O[C@@H]2C)c(N)c1=O` [Dactinomycin] (stock concentration (mM, diluted 1:100): 10): the “HIS4 meiotic recombination assay sensitivity score” value in assay [4] was 0.61 (inactive). Moreover, the growth sensitivity score in assay [2] was -0.59 (inactive); in assay [3], 1.17 (inactive).

Take `CN1C(=O)CC[C@H]1c1cccnc1` [Cotinine] (stock concentration (mM, diluted 1:100): 10): in assay [1], the “CDA2-GFP sporulation assay sensitivity score” value was -0.11 (inactive). The growth sensitivity score is 1.38 (inactive) in assay [2] and 0.49 (inactive) in assay [3].

As for `CN(C)[C@@H]1C(O)=C(C(=O)NCN2CCCC2)C(=O)[C@@]2(O)C(O)=C3C(=O)c4c(O)cccc4[C@@](C)(O)[C@H]3C[C@@H]12` [Rolitetracycline] (stock concentration (mM, diluted 1:100): 10), in assay [4], the “HIS4 meiotic recombination assay sensitivity score” value was 3.05 (inactive). For the same molecule, the results for the growth sensitivity score in assay [2] and in assay [3] were -1.77 (inactive) and -1.17 (inactive), respectively.

As to `c1ccc(-c2ccc(C(c3ccccc3)n3ccnc3)cc2)cc1` (stereo not drawn) [Bifonazole] (stock concentration (mM, diluted 1:100): 10), in assay [1], the “CDA2-GFP sporulation assay sensitivity score” value was 0.04 (inactive).

Regarding `CN1CCN(CCCN2c3ccccc3Sc3ccc(Cl)cc32)CC1` [Prochlorperazine] (stock concentration (mM, diluted 1:100): 10.4), in assay [1], the “CDA2-GFP sporulation assay sensitivity score” value was 2.72 (inactive). In assay [4], the “HIS4 meiotic recombination assay sensitivity score” value was -2.14 (inactive). Moreover, the growth sensitivity score in assay [3] is 146 (active).

`CCCCC(=O)N(Cc1ccc(-c2ccccc2-c2nnn[nH]2)cc1)[C@H](C(=O)O)C(C)C` [Valsartan] (stock concentration (mM, diluted 1:100): 10): the “CDA2-GFP sporulation assay sensitivity score” value in assay [1] is 0.42 (inactive). Moreover, the growth sensitivity score in assay [2] was -1.81 (inactive); in assay [3], -1.05 (inactive).

For the molecule `CC[C@@H]1C(=O)OC[C@@H]1Cc1cncn1C` [Pilocarpine hydrochloride] (stock concentration (mM, diluted 1:100): 10), the “CDA2-GFP sporulation assay sensitivity score” value in assay [1] is 1.83 (inactive). Moreover, the growth sensitivity score in assay [2] is 0.16 (inactive); in assay [3], 0.72 (inactive).

`COc1ccc(-c2oc3c(CC=C(C)C)c(O[C@@H]4O[C@H](CO)[C@@H](O)[C@H](O)[C@H]4O)cc(O)c3c(=O)c2O[C@@H]2O[C@@H](C)[C@H](O)[C@@H](O)[C@H]2O)cc1` [Icariin] (stock concentration (mM, diluted 1:100): 10): the “CDA2-GFP sporulation assay sensitivity score” value in assay [1] was -1.61 (inactive). The “HIS4 meiotic recombination assay sensitivity score” value in assay [4] was 0.32 (inactive). Also, the growth sensitivity score in assay [3] is -1.71 (inactive).

For `O=C1N(c2ccccc2)c2ccccc2C1(Cc1ccncc1)Cc1ccncc1` (stock concentration (mM, diluted 1:100): 10), the “CDA2-GFP sporulation assay sensitivity score” value in assay [1] is 0.26 (inactive). In addition, the growth sensitivity score in assay [2] was 8.78 (active); in assay [3], 1.8 (inactive).

Regarding `COC1=C(OC)C(=O)C(CCCCCCCCCCO)=C(C)C1=O` [Idebenone] (stock concentration (mM, diluted 1:100): 10.2), the “CDA2-GFP sporulation assay sensitivity score” value in assay [1] was 0.12 (inactive). Besides, in assay [4], the “HIS4 meiotic recombination assay sensitivity score” value is -0.57 (inactive). For the same molecule, in assay [3], the growth sensitivity score is 15.6 (active).

Take `CN1CCN(c2nc3cc(C(F)(F)F)ccc3n3cccc23)CC1` (stock concentration (mM, diluted 1:100): 10): in assay [4], the “HIS4 meiotic recombination assay sensitivity score” value is -0.17 (inactive). For the same molecule, the growth sensitivity score in assay [3] is 351 (active).

Consider `CC(C)(O)c1ccccc1CC[C@@H](SCC1(CC(=O)O)CC1)c1cccc(/C=C/c2ccc3ccc(Cl)cc3n2)c1` [Montelukast] (stock concentration (mM, diluted 1:100): 9.6), for which, in assay [4], the “HIS4 meiotic recombination assay sensitivity score” value is 0.61 (inactive). Also, the values for the growth sensitivity score in assay [2] and in assay [3] were 0.91 (inactive) and -1.05 (inactive), respectively.

For the molecule `NC(=O)N1c2ccccc2CC(=O)c2ccccc21` [Trileptal] (stock concentration (mM, diluted 1:100): 10), the “HIS4 meiotic recombination assay sensitivity score” value in assay [4] is -2.89 (inactive). For the same molecule, the results for the growth sensitivity score in assay [2] and in assay [3] were 1.04 (inactive) and 1.24 (inactive), respectively.

Turning to `Cc1cc2c(s1)Nc1ccccc1N=C2N1CCN(C)CC1` [Olanzapine] (stock concentration (mM, diluted 1:100): 9.9), the “CDA2-GFP sporulation assay sensitivity score” value in assay [1] is 2.56 (inactive). Further, the figures for the growth sensitivity score in assay [2] and in assay [3] were -0.74 (inactive) and -0.76 (inactive), respectively.

For `CC[C@@]1(O)C(=O)OCc2c1cc1n(c2=O)Cc2cc3c(CN(C)C)c(O)ccc3nc2-1` [Topotecan hydrochloride] (stock concentration (mM, diluted 1:100): 9.2), the “HIS4 meiotic recombination assay sensitivity score” value in assay [4] was 0.22 (inactive). In addition, the growth sensitivity score was 4.71 (active) in assay [2] and -1.34 (inactive) in assay [3].

On to `CCc1nn(CCCN2CCN(c3cccc(Cl)c3)CC2)c(=O)n1CCOc1ccccc1` [Nefazodone] (stock concentration (mM, diluted 1:100): 9.3), for which the “CDA2-GFP sporulation assay sensitivity score” value in assay [1] was 5.84 (active). Also, the “HIS4 meiotic recombination assay sensitivity score” value in assay [4] was 3 (inactive). In assay [3], the growth sensitivity score was 9.68 (active).

For the molecule `COc1ccccc1OCC(O)CN1CCN(CC(=O)Nc2c(C)cccc2C)CC1` (stereo not drawn) [Ranolazine dihydrochloride] (stock concentration (mM, diluted 1:100): 8.6), in assay [1], the “CDA2-GFP sporulation assay sensitivity score” value was -1.05 (inactive). The figures for the growth sensitivity score in assay [2] and in assay [3] were -1.41 (inactive) and -0.31 (inactive), respectively.

As to `CCCCCNC(=N)N/N=C/c1c[nH]c2ccc(OC)cc12` [Tegaserod maleate] (stock concentration (mM, diluted 1:100): 7.2), the “CDA2-GFP sporulation assay sensitivity score” value in assay [1] was -3.28 (inactive).

Consider `COC(=O)C1=C(C)NC(C)=C(C(=O)OC)C1c1ccccc1[N+](=O)[O-]` [Nifedipine] (stock concentration (mM, diluted 1:100): 10.7), for which the “CDA2-GFP sporulation assay sensitivity score” value in assay [1] was 3.14 (inactive). Moreover, the growth sensitivity score in assay [2] is 60 (active); in assay [3] it was 4.28 (active).

Take `O=C(O)C[C@H](O)C[C@H](O)/C=C/c1c(C2CC2)nc2ccccc2c1-c1ccc(F)cc1` [Livalo] (stock concentration (mM, diluted 1:100): 5): in assay [1], the “CDA2-GFP sporulation assay sensitivity score” value is 0.3 (inactive). The values for the growth sensitivity score in assay [2] and in assay [3] were 32.2 (active) and 15.7 (active), respectively.

In the case of `CCOc1cc(CC(=O)N[C@@H](CC(C)C)c2ccccc2N2CCCCC2)ccc1C(=O)O` [Repaglinide] (stock concentration (mM, diluted 1:100): 10), the “CDA2-GFP sporulation assay sensitivity score” value in assay [1] is 2 (inactive). Moreover, the “HIS4 meiotic recombination assay sensitivity score” value in assay [4] was 0.84 (inactive). Also, the growth sensitivity score in assay [3] was 2.53 (active).

For `COc1cc2nc(N3CCN(C(=O)C4CCCO4)CC3)nc(N)c2cc1OC` (stereo not drawn) [Terazosin] (stock concentration (mM, diluted 1:100): 9.5), the “CDA2-GFP sporulation assay sensitivity score” value in assay [1] was 3.45 (inactive). In addition, the growth sensitivity score is -0.95 (inactive) in assay [2] and -0.03 (inactive) in assay [3].

For the molecule `Cc1cccc(CCN2CCC(C(=O)c3ccc(NS(C)(=O)=O)cc3)CC2)n1` (stock concentration (mM, diluted 1:100): 9.9), in assay [1], the “CDA2-GFP sporulation assay sensitivity score” value is -0.99 (inactive). Besides, in assay [4], the “HIS4 meiotic recombination assay sensitivity score” value is -3.32 (inactive). Besides, the growth sensitivity score in assay [3] is -0.44 (inactive).

As to `O=C1Nc2ccc(Cl)cc2[C@@](C#CC2CC2)(C(F)(F)F)O1` [Efavirenz] (stock concentration (mM, diluted 1:100): 10.1), in assay [1], the “CDA2-GFP sporulation assay sensitivity score” value was -2.28 (inactive). Besides, in assay [4], the “HIS4 meiotic recombination assay sensitivity score” value was -0.43 (inactive). Besides, the growth sensitivity score in assay [3] was 40.5 (active).

Take `C[C@]12C[C@H](O)[C@H]3[C@@H](CCC4=CC(=O)CC[C@@]43C)[C@@H]1CC[C@@H]2C(=O)CO` [Corticosterone] (stock concentration (mM, diluted 1:100): 10): the “CDA2-GFP sporulation assay sensitivity score” value in assay [1] is 3.57 (inactive). Moreover, the growth sensitivity score is 2.14 (active) in assay [2] and -0.97 (inactive) in assay [3].
